Source: ChEMBL document CHEMBL4513216, “Probing the Open Global Health Chemical Diversity Library for Multistage-Active Starting Points for Next-Generation Antimalarials” (ACS Infect Dis, 2020)
Among all 69,000 compounds or so, about 8,600 (12%) showed an effect of 50% or more. Only a selection was taken, and strong results are over-represented in it overall.

System: Plasmodium berghei
Experiment: Screen against P. berghei liver stage (PbLuc), transformed with Luciferase, at 10uM
Format: functional, HepG2
Settings: tested at 10 uM

| Compound | INHIBITION |
| --- | --- |
| CC(C)C(=O)NC1CCCN(C(=O)c2ccc(O)c(Cl)c2)C1 (centres undefined) | 66.2% |
| Cc1c(F)cc(C(=O)O)cc1S(=O)(=O)Nc1ccccc1 | 20.265% |
| O=C(O)c1cn(CC2CCCN(c3nc4ccccc4s3)C2)nn1 (centres undefined) | 46.6% |
| CC[C@@]1(O)CCN(C(=O)c2ccc(CN3CCCCCC3)cc2)C[C@H]1O | 3.03% |
| CC(C(=O)N(C)C)N1CCc2onc(-c3cccc(F)c3)c2C1 (centres undefined) | 40.9% |
| CC(=O)N1CCC2(CCCN2Cc2cnn(C)c2)CC1 | -26% |
| CCCc1n[nH]c(C2CN(C(=O)Cn3ccccc3=O)CCO2)n1 (centres undefined) | 48.4% |
| Cc1ccccc1-c1noc(CN2CCOC(Cn3cccn3)C2)n1 (centres undefined) | 23.95% |
| O=C(O)CCCC(=O)NCC1(O)CCN(c2ccnc3cccnc23)C1 (centres undefined) | 17.25% |
| Cc1cc(C)n(CC2CCCN2C(=O)CCc2ccco2)n1 (centres undefined) | 27.25% |
| Cc1cnn(C2CN(Cc3nc4cc(Cl)ccc4n3C)C2)c1 | -10.6% |
| CCc1ncc(CN(CCc2ccccc2)Cc2cccs2)cn1 | 45.1% |
| Cc1ccc(CN2CC[C@H]3C[C@H](C(=O)N4CCCO4)O[C@@H]3C2)o1 | 38.5% |
| O=C(c1ccoc1)N1CCCn2cnc(COCC3CC3)c2C1 | 39.2% |
| O=C(c1ccsc1)N1CCC(Nc2cccnn2)CC1 | -85% |
| CNC(=O)c1ccc(-c2ccc(CNC(=O)COC)cc2)nc1C | 10.9% |
| O=C(CCn1cncn1)N1CCC2(CC1)[C@H](O)C[C@@H]2OCCO | 12.7% |
| O=C(Cc1ccsc1)N1CCN(CC2CC2)c2ncccc2C1 | 29.4% |
| CC(C)N(C)Cc1cnc2n1CCN(Cc1ccc(F)cc1)C2 | 17.4% |
| O=C(c1ccccc1)N1CCCn2c(CN3CCCCC3)nnc2C1 | 50.9% |
| CN1CCN(C)c2cc(NC(=O)c3cc[nH]n3)ccc2C1 | 43.1% |
| CCOc1ccc(S(=O)(=O)NC(=O)CC2CCCO2)cc1 (centres undefined) | -4.94% |
| Cc1ccc(CN2C[C@@H]3C[C@H](C(=O)NCC4CC4)N(C)[C@@H]3C2)o1 | 16.1% |
| CSc1ncc(C(=O)N2CCN(c3ccccc3C)CC2C)cn1 (centres undefined) | 44.8% |
| Cc1noc(C)c1CN(C)C(=O)NC1CCOCC1 | 22.95% |
| Cc1nn(C)cc1NC(=O)CN1CCN(C2CCCC2)C(=O)C1 | 19.35% |
| Cc1cc(C[C@@H]2CCC[C@H]2NCc2cc(C)c(O)c(C)c2)on1 | 26.7% |

| Compound | INHIBITION |
| --- | --- |
| O=C(c1cnccn1)N1C[C@@H](OCc2ccncc2)[C@@H]2OCCC[C@@H]21 | 33% |
| Cn1cc(NS(=O)(=O)c2ccc3c(c2)CCCC3)ccc1=O | 81.1% |
| COc1ccc2c(c1)OCC(Cc1cnccc1N)C2 (centres undefined) | 29% |
| CSc1ccc(CNC(c2ccccc2)c2nccn2C)cc1 (centres undefined) | 79.1% |
| Cc1ccc(C2(CN(C)Cc3sccc3C)CCNCC2)nc1 | 6.66% |
| COc1c(C2CCCN2Cc2noc(C)n2)c(C)nn1C (centres undefined) | -40.2% |
| O=C1CCCN1CCN1CCCCC1Cn1cncn1 (centres undefined) | -19.2% |
| CC(=O)Nc1ccc(OCc2noc(C(=O)N3CCCCC3)n2)cc1 | 17.1% |
| CS(=O)(=O)N1CCn2c(C(=O)N3CCOCC3)cnc2C1 | 52.6% |
| COCC1CN(Cc2ccc(C)o2)Cc2nnn(CC3CC3)c21 (centres undefined) | -8.19% |
| Cc1ccc(CNC(=O)N2CCCC(NS(C)(=O)=O)C2)cc1 (centres undefined) | 9.64% |
| NC(=O)CCn1cc(CNCc2csc(N)n2)c2ccccc21 | 60.9% |
| Cc1nc(N(CCC(N)=O)Cc2ccccc2)c2nc(C)oc2n1 | 48.8% |
| O=C(NCCNc1ncccn1)N1CCN(Cc2cccnc2)CC1 | 57.8% |
| CN1CCC2(CCCN(c3nccc(C(F)(F)F)n3)C2)CC1 | -2.35% |
| Cc1ccc(C(=O)Oc2cc(=O)n3cccc(C)c3n2)cc1 | 59.8% |
| CN(C)CCn1nc(C2CCN(Cc3ccccc3)C2)c2cccnc21 (centres undefined) | 28.3% |
| CN(Cc1ccncc1)C(=O)NC1CCCN(c2ncccn2)C1 (centres undefined) | 36.1% |
| NC(=O)CN1CCC(C(=O)NCCc2nc(-c3ccccc3)cs2)CC1 | -53.6% |
| Cc1cnn(C2CN(CC(=O)NCC(C)C)C2)c1 | 16.9% |
| CCn1ccnc1CN1CCN(CCOc2cccc(C#N)c2)CC1 | 23.2% |
| O=C([C@@H]1COC[C@H]2CN(C3CCOCC3)C[C@H]21)N1CCCCO1 | -3.1% |
| Cc1ccc(C)c(NS(=O)(=O)c2cc3c(c(C(=O)O)c2)OCCO3)c1 | 38.8% |
| CC1CN(C)CCN1C(=O)c1ccn(-c2cccc(F)c2)n1 (centres undefined) | 51.1% |
| Cc1cc(CNc2ccc3nc(C)sc3c2)no1 | -4.33% |
| CC(C)(C)CN1CCC(c2nccnc2Nc2cnccn2)CC1 | -0.232% |
| O=C(C1CCOC1)N1C[C@H]2CN(c3ccccc3)C(=O)[C@H]2C1 (some centres undefined) | 52.6% |
